Assay outcomes as filed in PubChem.
TGFb SMAD3 inh: TGF-b pathway inhibition. 410,000 tested, 1.2% active. HepG2 CAGA-GFP TGF-b/SMAD3 reporter, GFP fluorescence, 18 h; TGF-beta stimulated, 500 pg/mL final. Potency, µM (top dose mostly 46.1 µM), for the others: at the top dose activity, negative = inhibition, actives largely listed as inhibitors; also: potency is read from the fitted curve at half-maximal effect; % is scaled to controls: 0 for no effect and ±100 for the full control effect; nearly all actives have a fitted effect of over 65% in size
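Smad-responsive CAGA-GFP expression was quantified in HEPG2 cells exposed to compounds and 500 pg/mL final TGF-beta for 18 h at 37 degrees C; unstimulated wells defined full inhibition.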
HepG2 viability: counter-screen for TGF-b inhibitors: cytotoxicity in HepG2 cells; HepG2 CAGA-GFP viability, ATP luminescence, 18 h; Potency, µM (series often up to 46.1 µM), for inactives: top-dose activity change, negative = cytotoxicity, hits mostly cytotoxic; 410,000 tested, 0.76% active; also: potency is read from the fitted curve at half-maximal effect
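HepG2 CAGA-GFP cells (1000/well, DMEM with 1% FBS) received compound, then TGF-beta at 500 pg/mL final, and were incubated 18 hours at 37 degrees C. Viability was read by CellTiter-Glo luminescence. Media-only wells were set as complete cell-killing and DMSO as no toxicity.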
ATXN2 expr inh: reduces ATXN2 reporter expression in HEK-293 cells. Potency, µM (top dose mostly 57 µM), without a hit: at the top dose activity change, negative = inhibition, most hits filed as inhibitors. 360,000 tested, 0.72% active. HEK-293 ATXN2-luciferase reporter, luminescence, 24 h; also: potency is read from the fitted curve at half-maximal effect; % is scaled to controls: 0 for no effect and ±100 for the full control effect; nearly all actives have a fitted effect of over 55% in size
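ATXN2-luciferase reporter cells (luciferase flanked by upstream and downstream ATXN2 gene portions) were treated 24 h at 37 °C with compounds at up to 57 uM. SteadyGlo luminescence gave expression; GF-AFC fluorescence gave viability.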
S2 tox: viability counter-screen for ATXN expression inhibitors; 400,000 tested, 0.49% active; Potency, µM (top dose mostly 56.7 µM), actives largely listed as cytotoxic; AID 651635; S2 cells (HEK-293 line with an ATXN2-luciferase reporter) viability, CellTiter-Fluor protease fluorescence, 24 h; also: potency is read from the fitted curve at half-maximal effect; nearly all actives have a fitted effect of over 40% in size
IL1B secr inh: blocks inflammasome-driven IL-1 beta release; AID 743279; 360,000 tested, 4.7% active; THP-1 LPS/ATP IL-1B secretion, AlphaLISA, 16 h; hits give low values; activity change, % at 57.5 µM; in the data active = activity change below about -50%; inconclusive = mostly about -30% to -49%; also: % is scaled to controls: 0 for no effect and ±100 for the full control effect
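THP-1 cells pretreated 1 hr with compounds (up to 57.5 uM final), then stimulated with LPS (250 ng/mL final) plus ATP (1.25 mM final); secreted IL-1B measured by AlphaLISA after 16 hr, decreased signal indicating inhibition.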
* = called active by the depositor; i = inactive; u = inconclusive; x = no result shown. Only some compounds are listed: those with a hit (about 5.7% of all), similar ones and a draw of the others. Unless noted, calls follow the shape of the dose curve; as a rule, active = well fitted curve in the direction sought with a large enough effect; inconclusive = small, poorly fitted or top-dose-only effect, or another doubt; inactive = no such curve, though single readings can be large; an effect the other way counts as inactive or inconclusive.

SMILES | TGFb SMAD3 inh | HepG2 viability | ATXN2 expr inh | S2 tox | IL1B secr inh
CCOc1ccc(CNC(=O)C2Cc3cc(S(=O)(=O)N4CCCCCC4)ccc3N2C(C)=O)cc1 (stereo not drawn) | -4% | -4% | 10% | i | x
COc1ccc(C(=O)Nc2nc3n(n2)C(c2ccc(F)cc2)C=C(c2ccc(Cl)cc2)N3)cc1 (stereo not drawn) | 35% | -5% | -5% | x | x
COc1cccc(NC(=O)C(Sc2nnc(Nc3ccccc3C)s2)c2ccccc2)c1 (stereo not drawn) | u | 1% | -19% | i | -51*
COc1cc(C2(c3ccc(O)c(OC)c3)C(=O)Nc3c(C)cc(Br)cc32)ccc1O | u | 2% | -38% | u | -102*
C=C1C=C(C)n2ncc(C(=O)Nc3ccc(F)cc3F)c2N1 | 12% | 5% | x | x | x
CCn1c2ccccc2c2cc(NC(C)=O)ccc21 | -10% | -13% | -5% | i | 11
COC(=O)[C@@H]1CCCN1S(=O)(=O)Cc1ccccc1 | -5% | 0% | x | x | x
COc1ccc(/C(C)=N/Nc2nccnc2Cl)cc1 | u | -64% | -28% | i | -52*
COc1ccccc1/C=N/Nc1cc(C)nc2ccc(C)cc12 | 3% | -11% | 27% | i | -22
COc1cccc2cc(C(=O)Nc3ccc(CC(=O)O)cc3)c(=O)oc12 | -3% | -6% | 3.5µM* | i | x
Cc1ccc(OCC(=O)N2CCN(c3nnc(-c4ccc(C)cc4)c4ccccc34)CC2)cc1 | u | -28% | 28µM* | u | -87*
Cc1ccc(C2=NC(c3ccccc3)=Nc3ccc(Cl)cc3N2)cc1 | 11% | -2% | 20% | i | x
O=C(NCCCN1CCOCC1)c1cc(-c2ccc(Cl)s2)nc2ccccc12 | -15% | 0% | -11% | i | -78*
CCN(CC)S(=O)(=O)c1cc(NC(=O)C(C)Nc2ccccc2N2CCOCC2)ccc1C (stereo not drawn) | 0% | -13% | -21% | i | -60*
Cc1ccc(C(=O)OCC(=O)N2CCC(c3ccccc3)=N2)cc1 | -1% | -2% | 1% | i | -85*
O=C(CN1CCN(S(=O)(=O)c2ccc(F)cc2)CC1)Nc1ccc(Cl)c(C(F)(F)F)c1 | u | -7% | -31% | i | -60*
Cc1ccc(Nc2nc(N)c(C#N)c(CC#N)c2C#N)cc1 | 8% | -8% | 22% | i | -97*
Cc1cccc(Nc2ncnc(N)c2[N+](=O)[O-])n1 | -16% | -31% | 0% | i | -14
CC(=O)N(C)c1ccc(OCC(O)Cn2c3ccc(Cl)cc3c3cc(Cl)ccc32)cc1 (stereo not drawn) | u | 14µM* | u | u | -74*
N#CC(C#N)=C1C(=O)N(CCN2CCOCC2)c2ccccc21 | u | 22µM* | -15% | u | x
Cc1ccc(C)c(NC(=O)CCS(=O)(=O)c2cccc3nsnc23)c1 | -2% | -13% | 13% | i | x
CC(C)(C)NCC(O)COc1ccccc1C(=O)CCc1ccccc1 (stereo not drawn) | u | -44% | u | u | -77*
CCCCN1CC[C@H]2C=CC[C@@H](C(=O)NCc3cccnc3)[C@H]2C1=O | -4% | -1% | x | x | x
COc1cccc(-c2nc(-c3ccccn3)no2)c1 | 6% | 10µM* | u | i | 17
CC(=O)OC[C@@H]1CN(Cc2ccccc2)C[C@H](n2cnc3c(Nc4ccccc4)ncnc32)O1 | -30% | 16µM* | 8% | i | -1
SMILES | TGFb SMAD3 inh | HepG2 viability | ATXN2 expr inh | S2 tox | IL1B secr inh
COc1cc(NS(=O)(=O)c2ccc3[nH]c4c(c3c2)CCCCCC4)cc(OC)c1 | 13µM* | -103% | u | u | x
COc1ccc(C(=O)N(Cc2ccco2)Cc2cccs2)c(O)c1 | -1% | -23% | -7% | i | -18
O=C(Nc1ccc(Cl)cc1Cl)[C@@H]1CC=C[C@@H]2CCN(C3CC3)C(=O)[C@@H]21 | u | 9% | x | x | x
O=C(NC1CCCCCC1)c1c2c(nc3ccccc13)CCN(Cc1ccccc1)C2 | 8% | 6% | 4% | u | -3
O=C(NC(c1ccccc1)c1ccc2ccccc2n1)C1CCN(Cc2cccc(C(F)(F)F)c2)CC1 (stereo not drawn) | u | -26% | u | u | u
O=C(NCCCc1nc2ccccc2n1Cc1ccc(F)cc1)C1CCCCC1 | 13µM* | -53% | -39% | u | x
CCCn1nnnc1NCc1ccc(SC)cc1 | -5% | -5% | 0% | i | -58*
COc1cccc(Nc2ccc(Nc3cccc(OC)c3)nn2)c1 | -3% | 6% | 7% | u | -99*
COc1cc(NS(=O)(=O)c2cnc(N)nc2)cc(OC)c1 | 0% | 3% | x | x | x
O=C(CN1CCOCC1)Nc1ncc(Cc2ccccc2Cl)s1 | 2% | 1% | 6% | u | -7
O=c1c2ccccc2cnn1-c1nc2ccccc2[nH]1 | -22% | 2µM* | 0.56µM* | i | 27
CN(C(=O)c1ccc2c(c1)N(Cc1ccccc1F)C(=O)c1ccccc1S2(=O)=O)C1CCCCC1 | u | -16% | 0% | i | x
CCCCc1c(-c2ccccc2OC)ncn1CCc1ccccc1 | x | x | u | u | 0
Cc1ccc(Cl)cc1N1CCN(C(=O)C2CCN(Cc3nc(-c4cccc(Cl)c4)oc3C)CC2)CC1 | -4% | -22% | -5% | i | x
O=C1[C@H](Cc2ccccc2)NCC=CC[C@H](c2ccc(Cl)cc2)N1Cc1ccccc1 | 18µM* | -39% | u | u | -52*
Cc1cc(C(=O)NCC2CCC3(CCN(Cc4ccc(F)cc4)CC3)O2)n(C)n1 (stereo not drawn) | x | x | x | i | x
